According to article PMC7826789 (International Journal of Molecular Sciences, 2021):

Assays:
Conditions in all cases: Compound Concentration (nM):1000
SIK = test system: T1, SIK
T1 construct: gene SIK1

SLK = test system: SLK
SNARK = test system: T2, SNARK
T2 construct: gene NUAK2

SNRK = test system: SNRK
SRC = test system: SRC
SRMS = test system: SRMS
SRPK1 = test system: SRPK1
SRPK2 = test system: SRPK2
SRPK3 = test system: SRPK3
STK16 = test system: STK16
STK33 = test system: STK33
STK35 = test system: STK35
STK36 = test system: STK36
STK39 = test system: STK39
SYK = test system: SYK
SgK110 = test system: SgK110
TAK1 = test system: T3, TAK1
T3 construct: gene MAP3K7

TAOK1 = test system: TAOK1
TAOK2 = test system: TAOK2
TAOK3 = test system: TAOK3
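Also: KINOMEscan scanMAX binding as percent activity remaining versus control; lower means stronger binding.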

Compound: COc1cc(N2CCN(C(C)C)CC2)ccc1Nc1nc(Nc2ccc(F)cc2C(=O)NC[C@@H](O)CO)c2cc[nH]c2n1 [GSK1392956A]
- Percent Control (SIK): 100%
- Percent Control (SLK): 100%
- Percent Control (SNARK): 66%
- Percent Control (SNRK): 87%
- Percent Control (SRC): 100%
- Percent Control (SRMS): 100%
- Percent Control (SRPK1): 99%
- Percent Control (SRPK2): 99%
- Percent Control (SRPK3): 100%
- Percent Control (STK16): 85%
- Percent Control (STK33): 1.5%
- Percent Control (STK35): 100%
- Percent Control (STK36): 100%
- Percent Control (STK39): 65%
- Percent Control (SYK): 92%
- Percent Control (SgK110): 100%
- Percent Control (TAK1): 100%
- Percent Control (TAOK1): 67%
- Percent Control (TAOK2): 100%
- Percent Control (TAOK3): 100%

Compound: NS(=O)(=O)c1ccc(N/N=C2\C(=O)Nc3ccc(C(=O)NCc4ccncc4)cc32)cc1 [GW300657X]
- Percent Control (SIK): 95%
- Percent Control (SLK): 100%
- Percent Control (SNARK): 8.9%
- Percent Control (SNRK): 100%
- Percent Control (SRC): 100%
- Percent Control (SRMS): 93%
- Percent Control (SRPK1): 89%
- Percent Control (SRPK2): 6.6%
- Percent Control (SRPK3): 72%
- Percent Control (STK16): 23%
- Percent Control (STK33): 87%
- Percent Control (STK35): 93%
- Percent Control (STK36): 97%
- Percent Control (STK39): 74%
- Percent Control (SYK): 73%
- Percent Control (SgK110): 100%
- Percent Control (TAK1): 29%
- Percent Control (TAOK1): 84%
- Percent Control (TAOK2): 99%
- Percent Control (TAOK3): 100%

Compound: CN(C)c1cc2c(Nc3ccc4c(cnn4Cc4ccccc4)c3)ncnc2cn1 [GW282974X]
- Percent Control (SIK): 29%
- Percent Control (SLK): 81%
- Percent Control (SNARK): 100%
- Percent Control (SNRK): 88%
- Percent Control (SRC): 100%
- Percent Control (SRMS): 74%
- Percent Control (SRPK1): 82%
- Percent Control (SRPK2): 100%
- Percent Control (SRPK3): 97%
- Percent Control (STK16): 88%
- Percent Control (STK33): 84%
- Percent Control (STK35): 100%
- Percent Control (STK36): 100%
- Percent Control (STK39): 95%
- Percent Control (SYK): 100%
- Percent Control (SgK110): 100%
- Percent Control (TAK1): 93%
- Percent Control (TAOK1): 92%
- Percent Control (TAOK2): 86%
- Percent Control (TAOK3): 100%

Compound: COc1ccc2c(-c3ccnc(Nc4cccc(OC(F)(F)F)c4)n3)cnn2n1 [GW810372X]
- Percent Control (SIK): 100%
- Percent Control (SLK): 100%
- Percent Control (SNARK): 73%
- Percent Control (SNRK): 98%
- Percent Control (SRC): 100%
- Percent Control (SRMS): 99%
- Percent Control (SRPK1): 88%
- Percent Control (SRPK2): 87%
- Percent Control (SRPK3): 92%
- Percent Control (STK16): 9.4%
- Percent Control (STK33): 90%
- Percent Control (STK35): 100%
- Percent Control (STK36): 100%
- Percent Control (STK39): 86%
- Percent Control (SYK): 83%
- Percent Control (SgK110): 100%
- Percent Control (TAK1): 95%
- Percent Control (TAOK1): 73%
- Percent Control (TAOK2): 98%
- Percent Control (TAOK3): 100%

Compound: CC1=C(C(=O)Nc2ccc3[nH]ncc3c2)C(c2ccc3ccccc3c2)CC(=O)N1 (centres unmarked) [GSK270822A]
- Percent Control (SIK): 100%
- Percent Control (SLK): 83%
- Percent Control (SNARK): 7.1%
- Percent Control (SNRK): 95%
- Percent Control (SRC): 74%
- Percent Control (SRMS): 100%
- Percent Control (SRPK1): 85%
- Percent Control (SRPK2): 100%
- Percent Control (SRPK3): 100%
- Percent Control (STK16): 88%
- Percent Control (STK33): 95%
- Percent Control (STK35): 99%
- Percent Control (STK36): 100%
- Percent Control (STK39): 71%
- Percent Control (SYK): 74%
- Percent Control (SgK110): 100%
- Percent Control (TAK1): 81%
- Percent Control (TAOK1): 76%
- Percent Control (TAOK2): 96%
- Percent Control (TAOK3): 93%

Compound: CCc1ccc(Oc2nccc(-c3c(-c4ccc(F)cc4)ncn3C3CCNCC3)n2)cc1 [SB-242719]
- Percent Control (SIK): 100%
- Percent Control (SLK): 79%
- Percent Control (SNARK): 87%
- Percent Control (SNRK): 99%
- Percent Control (SRC): 100%
- Percent Control (SRMS): 91%
- Percent Control (SRPK1): 82%
- Percent Control (SRPK2): 100%
- Percent Control (SRPK3): 88%
- Percent Control (STK16): 89%
- Percent Control (STK33): 92%
- Percent Control (STK35): 100%
- Percent Control (STK36): 82%
- Percent Control (STK39): 81%
- Percent Control (SYK): 85%
- Percent Control (SgK110): 100%
- Percent Control (TAK1): 96%
- Percent Control (TAOK1): 82%
- Percent Control (TAOK2): 93%
- Percent Control (TAOK3): 95%

Compound: O=C1Nc2ccc(C(=O)c3ccco3)cc2C1=Cc1cc(Cl)c(O)c(Cl)c1 [GW406108X]
- Percent Control (SIK): 93%
- Percent Control (SLK): 100%
- Percent Control (SNARK): 79%
- Percent Control (SNRK): 100%
- Percent Control (SRC): 100%
- Percent Control (SRMS): 89%
- Percent Control (SRPK1): 88%
- Percent Control (SRPK2): 100%
- Percent Control (SRPK3): 100%
- Percent Control (STK16): 60%
- Percent Control (STK33): 86%
- Percent Control (STK35): 100%
- Percent Control (STK36): 87%
- Percent Control (STK39): 81%
- Percent Control (SYK): 100%
- Percent Control (SgK110): 100%
- Percent Control (TAK1): 30%
- Percent Control (TAOK1): 40%
- Percent Control (TAOK2): 100%
- Percent Control (TAOK3): 85%

Compound: COc1cccc(-n2ncc3c(N/N=C/c4ccncc4)ncnc32)c1 [GW784752X]
- Percent Control (SIK): 100%
- Percent Control (SLK): 100%
- Percent Control (SNARK): 100%
- Percent Control (SNRK): 100%
- Percent Control (SRC): 54%
- Percent Control (SRMS): 99%
- Percent Control (SRPK1): 94%
- Percent Control (SRPK2): 100%
- Percent Control (SRPK3): 99%
- Percent Control (STK16): 82%
- Percent Control (STK33): 100%
- Percent Control (STK35): 100%
- Percent Control (STK36): 96%
- Percent Control (STK39): 100%
- Percent Control (SYK): 79%
- Percent Control (SgK110): 100%
- Percent Control (TAK1): 97%
- Percent Control (TAOK1): 39%
- Percent Control (TAOK2): 97%
- Percent Control (TAOK3): 91%

Compound: C/C(Nc1ccc(S(N)(=O)=O)cc1)=C1/C(=O)Nc2ccccc21 [GW335962X]
- Percent Control (SIK): 100%
- Percent Control (SLK): 92%
- Percent Control (SNARK): 65%
- Percent Control (SNRK): 100%
- Percent Control (SRC): 100%
- Percent Control (SRMS): 91%
- Percent Control (SRPK1): 82%
- Percent Control (SRPK2): 88%
- Percent Control (SRPK3): 87%
- Percent Control (STK16): 41%
- Percent Control (STK33): 92%
- Percent Control (STK35): 95%
- Percent Control (STK36): 98%
- Percent Control (STK39): 64%
- Percent Control (SYK): 94%
- Percent Control (SgK110): 100%
- Percent Control (TAK1): 70%
- Percent Control (TAOK1): 81%
- Percent Control (TAOK2): 92%
- Percent Control (TAOK3): 94%

Compound: CCn1c(-c2nonc2N)nc2c(C#CC(C)(C)O)nc(OCCNC)cc21.Cl [GSK949675]
- Percent Control (SIK): 89%
- Percent Control (SLK): 100%
- Percent Control (SNARK): 41%
- Percent Control (SNRK): 100%
- Percent Control (SRC): 100%
- Percent Control (SRMS): 100%
- Percent Control (SRPK1): 84%
- Percent Control (SRPK2): 100%
- Percent Control (SRPK3): 100%
- Percent Control (STK16): 100%
- Percent Control (STK33): 100%
- Percent Control (STK35): 100%
- Percent Control (STK36): 100%
- Percent Control (STK39): 98%
- Percent Control (SYK): 100%
- Percent Control (SgK110): 100%
- Percent Control (TAK1): 85%
- Percent Control (TAOK1): 72%
- Percent Control (TAOK2): 92%
- Percent Control (TAOK3): 90%
